pPAFAH inh: pPAFAH (human) enzyme inhibition | Q13093 | recombinant pPAFAH, FP-rhodamine probe fluorescence polarization | inhibition, % at 3.39 µM | actives 1.5% (n = 330,000);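 active = inhibition above the mean inhibition across the screen plus 3 SD, cut at about 25% in these data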;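 also: inhibitors block binding of the rhodamine activity-based probe so polarization drops; 0% = enzyme with DMSO and 100% = wells lacking pPAFAH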
PAFAH1B2 FP inh: PAFAH1B2 (human) inhibition | inhibition, % at 3.39 µM | recombinant PAFAH1B2, FP-rhodamine activity probe, fluorescence polarization | actives 1.2% (n = 340,000);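 active = inhibition above the mean of all tested compounds plus 3 SD, cut at about 24% in these data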;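 also: 0% = enzyme with DMSO and 100% = wells lacking PAFAH1B2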
PAFAH2 inh: inhibitors of human PAFAH2 | inhibition, % at 3.39 µM | actives 0.99% (n = 340,000) | Q99487 | recombinant PAFAH2, FP-rhodamine activity probe, fluorescence polarization;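 active = inhibition above the mean over all tested compounds plus 3 SD, cut at about 30% in these data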;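 also: inhibitors block probe labeling of enzyme so polarization drops; 0% = enzyme with DMSO and 100% = wells lacking PAFAH2 protein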
HTRA1 inh: blocks human HTRA1 serine peptidase; actives 0.5% (n = 340,000); inhibition, % at 5.96 µM; Q92743; recombinant HTRA1, FP-rhodamine activity-based probe, fluorescence polarization; AID 504803; in the data active = inhibition above about 36%;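 also: 0% = enzyme with DMSO and 100% = wells lacking enzyme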
DAGLB inhibitor: diacylglycerol lipase beta (human) inhibition; Q8NCG7; HEK293T DAGLB membrane lysate, EnzChek fluorogenic substrate; inhibition, % at 5.17 µM; actives 0.059% (n = 340,000); AID 504411; in the data active = inhibition above about 34%;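 also: 0% = enzyme with vehicle and 100% = wells lacking enzyme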
Target sequence (Q8NCG7 whole entry, looked up): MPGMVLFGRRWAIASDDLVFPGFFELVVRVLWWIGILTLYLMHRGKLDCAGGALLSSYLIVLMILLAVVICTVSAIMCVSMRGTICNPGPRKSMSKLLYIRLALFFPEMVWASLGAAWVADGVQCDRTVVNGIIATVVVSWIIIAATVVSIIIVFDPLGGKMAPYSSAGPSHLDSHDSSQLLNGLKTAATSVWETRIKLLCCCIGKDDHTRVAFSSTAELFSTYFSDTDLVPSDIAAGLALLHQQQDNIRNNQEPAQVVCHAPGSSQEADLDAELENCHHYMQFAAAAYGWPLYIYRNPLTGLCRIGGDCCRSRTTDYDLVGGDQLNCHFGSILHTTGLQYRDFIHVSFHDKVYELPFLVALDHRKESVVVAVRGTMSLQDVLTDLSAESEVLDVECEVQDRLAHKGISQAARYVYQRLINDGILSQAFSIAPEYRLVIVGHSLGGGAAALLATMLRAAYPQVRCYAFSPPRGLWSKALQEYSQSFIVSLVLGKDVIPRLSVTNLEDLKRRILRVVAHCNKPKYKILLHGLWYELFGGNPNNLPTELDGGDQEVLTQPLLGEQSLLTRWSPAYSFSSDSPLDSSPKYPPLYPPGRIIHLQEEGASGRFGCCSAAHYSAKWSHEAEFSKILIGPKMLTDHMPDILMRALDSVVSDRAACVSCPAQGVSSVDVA
PAFAH1B3 FP inh: PAFAH1B3 (human) inhibition | Q15102 | actives 0.28% (n = 340,000) | AID 492972 | inhibition, % at 3.39 µM | recombinant PAFAH1B3, FP-rhodamine probe, fluorescence polarization;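 active = inhibition above the screen-wide average of all tested compounds plus 3 SD, cut at about 25% in these data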;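 also: 0% = enzyme with DMSO only and 100% = wells lacking PAFAH1B3 protein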
The depositor's hits bear a star; x = not tested or not shown. Rows were chosen to be rich in hits. Some 2.8% of all compounds tested hit in one or more screens of this group.

SMILES	pPAFAH inh	PAFAH1B2 FP inh	PAFAH2 inh	HTRA1 inh	DAGLB inhibitor	PAFAH1B3 FP inh
Cc1cc(C(=O)O)cc(S(=O)(=O)Nc2ccccc2C(=O)NC(C)c2ccccc2)c1C (stereo not drawn)	3	19	6	-5	2	0
CCCCn1c(CCC(=O)O)ccc1-c1cccs1	28*	10	4	1	1	-2
O=C(O)CC/C(=N\Nc1ccc(S(=O)(=O)N2CCCC2)cc1[N+](=O)[O-])c1cccs1	x	28*	9	11	26	10
CC(NC(N)=O)C12CC3CC(CC(C3)C1)C2 (stereo not drawn)	3	26*	4	-1	0	5
COc1ccc(C2=NO[C@@](CC(=O)O)(C(=O)Nc3ccc4c(c3)OCCO4)C2)cc1	2	5	-6	4	1	2
CCOC(=O)Oc1ccc2c(=O)c(Oc3cccc(C)c3)coc2c1	7	1	12	51*	0	8
COc1cccc(N(CC(=O)NC2CCCC2)C(=O)CCC(=O)Nc2cc(C)on2)c1	5	-4	-6	-1	0	-2
CC(=O)C1C(=O)CC(C)(O)C(C(C)=O)C1c1ccccc1 (stereo not drawn)	4	2	1	5	1	15
O=C(COC(=O)c1ccc(F)cc1Cl)NC1CCCCCCC1	33*	5	86*	0	-5	8
COc1ccc(C2CC(c3ccccc3)=NN2C(=O)CN2CCN(Cc3ccccc3)CC2)cc1 (stereo not drawn)	-1	5	0	-22	-5	-3
CN(CC(=O)Nc1ccc(F)cc1[N+](=O)[O-])Cc1ccccc1	5	4	0	-5	-9	3
O=C(NCCCNc1ccc(C(F)(F)F)cc1[N+](=O)[O-])c1cc(F)c(F)cc1Cl	4	0	6	2	-2	-2
COC(=O)c1cccc(NC(=O)c2nn(C(C)C)c(=O)c3ccccc23)c1	25*	4	9	-1	-1	2
N=C1C(c2nc(-c3ccc(F)cc3)cs2)=C(O)CN1CCCN1CCOCC1	10	6	38*	-1	2	7
O=C1c2ccc(Cl)cc2S(=O)(=O)c2cccc(C(=O)N3CCN(c4ccc(Cl)cn4)CC3)c21	8	4	0	8	3	2
Cn1ccnc1C(=O)c1cccc(Br)c1	0	1	-1	-3	0	2
COC(=O)C1CN(C(=O)COc2ccc(C)cc2)c2ccccc2O1 (stereo not drawn)	5	8	-2	8	-4	6
CCOc1ccc(/C=C/C2=Cc3c(sc(NC(=O)CSc4n[nH]c(N)n4)c3C#N)C(C)(C)C2)cc1	10	-5	-8	-43	-1	-10
CCn1nc(NS(=O)(=O)c2ccc([N+](=O)[O-])cc2)c2cc3cccc(C)c3nc21	28*	7	14	10	27	8
CC1(OC(=O)c2ccc(Cl)nc2)C(=O)C=C2C=C(c3ccsc3)OC=C2C1=O (stereo not drawn)	47*	x	x	x	x	x
Cc1ccc(CNC(=O)Cn2cccc2C(=O)c2ccccc2C)cc1	6	27*	1	-6	-2	7
O=C(O)c1cc(N/N=C/c2ccc(-c3ccc(F)cc3)o2)ccc1Cl	31*	5	0	2	7	5
Cc1ccc(C(=O)COC(=O)c2cccc(O)c2)s1	x	8	10	-12	-1	0
O=C(OCC(=O)C12CC3CC(CC(C3)C1)C2)c1ccc(O)cc1O	5	26*	33*	-32	-3	-3
N#C/C(=C\c1ccc(N2CCOCC2)o1)C(=O)NCC1CCCO1 (stereo not drawn)	-2	3	5	-8	-2	6
COc1ccc(S(=O)(=O)N2CCOCC2)cc1NC(=O)CCCSc1ccccc1	x	x	x	1	-8	x
Cc1cc(Br)cc2c1NC(=O)C2(O)CC(=O)c1ccco1 (stereo not drawn)	2	3	-1	12	-2	-2
Cc1ccc(SCC(=O)O/N=C(\N)c2cccc([N+](=O)[O-])c2)cc1	13	36*	2	-9	-13	3
O=C(O)c1cccc(S(=O)(=O)Nc2ccc3oc(=O)sc3c2)c1	4	27*	-4	8	-1	7
Nc1ccc(Oc2ccc3nc(-c4ccccc4)c(-c4ccccc4)nc3c2)cc1	-2	10	-1	2	-2	-2

Screening data: PubChem, The Scripps Research Institute Molecular Screening Center
